# Only some compounds are listed: those with a hit (about 4.1% of all), similar ones and a draw of the others.
# AmpC inh detg: AmpC beta-lactamase inhibition with detergent present; AmpC hydrolysis of nitrocefin, absorbance 480 nm, 0.01% Triton; Potency, µM (titrated, usually from 114 µM), without a hit: at the top dose activity change, negative = inhibition, hits mostly inhibitors; actives 0.041% (n = 370,000);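 further: 0% = no-compound wells and -100% = no-enzyme wells; nearly all actives have a fitted effect of over 25% in size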
# Target sequence (P00811 whole entry, looked up): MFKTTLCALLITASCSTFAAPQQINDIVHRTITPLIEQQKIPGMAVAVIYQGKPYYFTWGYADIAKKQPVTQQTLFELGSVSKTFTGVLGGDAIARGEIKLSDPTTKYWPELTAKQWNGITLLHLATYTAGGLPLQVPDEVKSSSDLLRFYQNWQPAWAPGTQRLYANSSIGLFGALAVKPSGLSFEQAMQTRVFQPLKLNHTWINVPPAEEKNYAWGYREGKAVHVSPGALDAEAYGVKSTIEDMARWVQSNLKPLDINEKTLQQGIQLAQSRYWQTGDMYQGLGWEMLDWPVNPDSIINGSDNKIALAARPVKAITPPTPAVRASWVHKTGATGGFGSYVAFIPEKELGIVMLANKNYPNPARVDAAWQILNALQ
#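 AmpC (5.3 nM in the dispensed reagent) in 20 mM phosphate pH 7.0 with 0.01% (detergent screen) or 0.0001% Triton X-100 was preincubated with compounds for 15 min at room temperature. Nitrocefin was then added from an 800 uM solution, and hydrolysis was followed at 480 nm.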
# AMA1 RON2 block: inhibitors of Plasmodium falciparum AMA1-RON2 interaction | AlphaScreen AMA1-biotinylated RON2 peptide binding | Potency, µM (doses to about 58.2 µM), without a hit: at the top dose activity change, negative = inhibition, actives largely listed as inhibitors | actives 0.2% (n = 360,000) | AID 720542;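 further: 0% = vehicle wells and -100% = peptide control; nearly all actives have a fitted effect of over 45% in size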
#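 AMA1 (3D7) with his tag at 25 nM final met compounds first, then biotinylated RON2 peptide at 25 nM; detection used donor plus acceptor beads, 10 µg/mL apiece, read by AlphaScreen after 30 min at room temperature.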
# FMDV antiviral: antivirals against foot and mouth disease virus | FMDV antiviral cell-based qHTS | Potency, µM (top dose mostly 57.9 µM), for the others: at the highest dose activity change, negative = inhibition, actives largely listed as inhibitors | actives 1.2% (n = 410,000); calls by dose curve; tested in HEK293T cells; further: read-out not given here; nearly all actives have a fitted effect of over 45% in size
# AmpC inh no detg: blocks E. coli AmpC beta-lactamase in detergent-free assay; P00811; AmpC nitrocefin hydrolysis, absorbance 480 nm, 0.0001% Triton; Potency, µM (doses to about 57.1 µM), for the others: at the highest dose activity change, negative = inhibition, hits mostly inhibitors; actives 0.52% (n = 330,000); AID 485341;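 further: plate controls were no compound for no effect and no enzyme for full effect; nearly all actives have a fitted effect of over 20% in size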
#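 AmpC (5.3 nM in the dispensed reagent) in 20 mM phosphate pH 7.0 with 0.01% (detergent screen) or 0.0001% Triton X-100 was preincubated with compounds for 15 min at room temperature. Nitrocefin was then added from an 800 uM solution, and hydrolysis was followed at 480 nm.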
# Sm TGR inh: S. mansoni TGR enzyme inhibition; purified TGR, DTNB reduction, TNB absorbance 405 nm; Potency, µM (highest dose often 114 µM), inactives show at the highest dose activity change, negative = inhibition, hits mostly inhibitors; actives 3% (n = 360,000); AID 485364; further: nearly all actives have a fitted effect of over 60% in size
#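 Kinetic colorimetric format: TGR-catalysed, NADPH-driven DTNB reduction monitored via TNB absorbance. Enzyme dispensed at 20 nM; compound exposure 15 min at room temperature before reaction start.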
# * = called active by the depositor; ? = inconclusive; nt = not tested or not shown. Unless noted, the call rests on the fitted dose curve; in most records, active means well fitted curve in the direction sought with a large enough effect; inconclusive means small, poorly fitted or top-dose-only effect, or another doubt; inactive means no such curve, though single readings can be large; an effect the other way counts as inactive or inconclusive. Unless noted, on the % scale 0 is the no-effect control and ±100 the full control effect; potency means the concentration at half of the fitted maximal effect.
SMILES,AmpC inh detg,AMA1 RON2 block,FMDV antiviral,AmpC inh no detg,Sm TGR inh
COc1ccccc1NC(=O)C1C2C=CC(O2)C1C(=O)O (stereo not given),-3%,nt,nt,-4%,40µM*
COc1ccc(CCNC(=O)CSc2nc3nc(C)c(Cc4ccc(C)cc4)c(C)n3n2)cc1OC,5%,nt,?,nt,-3%
CCOC(=O)N1CCC(NC(=O)c2ccc3snnc3c2)CC1,?,26%,-7%,45µM*,-5%
NC(=O)c1ccsc1NC(=O)CCS(=O)(=O)c1ccccc1,-14%,-1%,1%,-14%,12%
Cc1ccc(C)c(NC(=O)C2C3C=CC(O3)C2C(=O)O)c1 (stereo not given),0%,3%,-3%,-16%,45µM*
COc1cc(Cl)c(C)cc1NC(=O)CSc1sc2c(O)cc(=O)[nH]c2c1C#N,-4%,-8%,-17%,1.6µM*,-10%
Cc1cc(C(=O)NCc2nc(-c3cccc(NC(=O)c4cc(C)oc4C)c3)oc2C)nc(C)n1,nt,nt,-21%,nt,nt
O=C(COC(=O)/C=C/c1ccco1)Nc1ccccc1,7%,-10%,15%,-18%,56µM*
Cc1ccc(C)c(C(=O)CSc2nnnn2C(C)C)c1,4%,-4%,32%,-17%,4%
COc1cccc(-c2cc(C(F)(F)F)nc(NCc3ccc(F)cc3)n2)c1,?,nt,-16%,nt,-2%
C[C@H](CCC(=O)NCC(=O)O)C1CC[C@H]2[C@H]3C(C[C@H](O)[C@]12C)[C@@]1(C)CC[C@@H](O)C[C@H]1C[C@H]3O (stereo not given in full),nt,nt,-4%,nt,nt
CCOc1ccc(Nc2nc3c(S(=O)(=O)c4ccc(CC)cc4)nnn3c3ccc(Cl)cc23)cc1,19%,nt,14%,nt,1%
COc1ccc(-c2cc(C(=O)Nc3cc(OC)cc(C(=O)Nc4cccc(C(F)(F)F)c4)c3)[nH]n2)cc1,-2%,-1%,-22%,28µM*,9%
O=C1C2C3C=CC(O3)C2C(=O)N1CC(O)c1ccccc1 (stereo not given),?,-3%,-12%,-16%,11µM*
COCC1CCCN(Cc2ccc3c(c2)CN(C(=O)c2cccnc2OC)CCO3)C1 (stereo not given),nt,nt,-10%,nt,nt
Cn1c(=O)n(-c2ccc3c(c2)OCO3)c2nc(-c3ccccc3)nc(C(N)=O)c21,2%,nt,-4%,nt,-9%
COc1ccc(CCNC(=O)CSc2n[nH]c(N)n2)cc1,100µM*,2%,30%,-23%,6%
Cc1cccc(N2CCN(C(=O)Cn3cccc3)CC2)c1C,-17%,-1%,-12%,-7%,50µM*
Cc1ccc(NC(=O)CN2CCN(C3CCCCC3)C(=O)C2=O)cc1,2%,nt,-1%,nt,-8%
O=C(CSc1nnc(-c2ccc(Br)o2)n1Cc1ccccc1)c1ccccc1F,-2%,3%,-13%,-17%,35µM*
O=C(O)[C@@H]1CN[C@@H](C(=O)O)C1,nt,nt,10%,nt,nt
O=C(Nc1nc2ccccc2s1)C1CCN(S(=O)(=O)c2cc([N+](=O)[O-])ccc2Cl)CC1,8%,-24%,35µM*,7.9µM*,?
O=CC(Br)P(=O)(N1CCOCC1)N1CCOCC1 (stereo not given),56µM*,-3%,-5%,-50%,45µM*
CCC(=O)Nc1ccc(C=C(C(C)=O)C(C)=O)cc1,2%,-3%,20µM*,5%,?
Cc1ccc(S(=O)(=O)Nc2c(Cl)c(Cl)c(O)c3ccccc23)cc1,-1%,nt,nt,-40%,0.32µM*
COC(=O)c1sccc1NC(=O)C1C2C=CC(O2)C1C(=O)O (stereo not given),-14%,-8%,-12%,-8%,-8%
COc1cc(Cc2ccc(N)c(OC)c2)ccc1N,-2%,?,-7%,-2%,-7%
COCCNC(=O)CS(=O)Cc1nc(-c2ccc(Cl)cc2)oc1C (stereo not given),-9%,0%,-23%,-7%,?
Cc1ccc(OCc2nc(-c3ccc(C(=O)N4CCN(c5cc(Cl)ccc5C)CC4)cc3)oc2C)cc1,18%,nt,?,nt,6%
O=[N+]([O-])c1cc(Cl)ccc1Nc1ccccc1,0%,14µM*,-3%,-23%,-19%
